In PubChem BioAssay (NCATS):
Unmarked numbers belong to inactive results. Inconclusive results are not listed. Calls of active or inactive are those of the source. Unless noted, the call rests on the fitted dose curve; in most records, active means well fitted curve in either direction with a large enough effect (not every such curve was filed as active); inconclusive means small, poorly fitted or top-dose-only effect, or another doubt; inactive means flat fitted curve, though single readings scatter.

Tests used:
[1] = target: Lysosomal acid glucosylceramidase (Homo sapiens) (UniProt P04062); assay: Glucocerebrosidase-p2 (AID 348; in the data active means potency below about 10 µM; further: potency means the concentration at half of the fitted maximal effect); details: purified GBA, blue fluorogenic substrate, 40 min
Sequence of Lysosomal acid glucosylceramidase (Homo sapiens) (P04062 whole entry, looked up): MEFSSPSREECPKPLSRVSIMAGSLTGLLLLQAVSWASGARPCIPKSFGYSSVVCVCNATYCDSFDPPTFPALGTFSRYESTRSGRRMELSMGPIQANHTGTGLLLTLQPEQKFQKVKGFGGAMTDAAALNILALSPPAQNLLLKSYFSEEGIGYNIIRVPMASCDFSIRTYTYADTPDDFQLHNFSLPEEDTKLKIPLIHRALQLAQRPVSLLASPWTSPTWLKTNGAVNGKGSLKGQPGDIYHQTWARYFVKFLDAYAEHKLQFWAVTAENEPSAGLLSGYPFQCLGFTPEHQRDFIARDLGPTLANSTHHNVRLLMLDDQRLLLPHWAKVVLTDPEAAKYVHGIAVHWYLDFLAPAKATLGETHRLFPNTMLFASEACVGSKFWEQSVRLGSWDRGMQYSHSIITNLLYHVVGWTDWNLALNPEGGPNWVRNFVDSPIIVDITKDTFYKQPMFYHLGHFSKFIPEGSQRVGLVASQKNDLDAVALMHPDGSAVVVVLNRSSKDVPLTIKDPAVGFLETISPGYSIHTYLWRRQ
In short: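 Compounds titrated from 0.6 nM upwards against 0.2 nM enzyme in pH 5.9 citric acid/KH2PO4, taurocholate, tween-20; blue fluorogenic substrate 80 uM, 40 min room temperature, stopped and read Ex 365/Em 440 for AC50.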

[2] = AP1 Signaling Pathway (AID 357); details: ME-180 AP-1-bla reporter, EGF-induced, beta-lactamase ratio, 5 h; at 7.69 µM (top of the series) unless noted;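 further: ME-180 reporter cells stimulated with EGF at its EC50 level; on the % scale 0 is the no-effect control and ±100 the full control effect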
In short: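 Beta-lactamase reporter under AP-1 response element, ME-180 background. Stimulus: EC50 EGF. Compound exposure 5 h, 37 °C. Detection: CCF4, 2.5 h RT, 460/530 nm. Values: AC50 from titration.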

[3] = target: Cytochrome P450 1A2 (Homo sapiens) (UniProt P05177); assay: p450-cyp1a2 (AID 410; calls by dose curve; further: potency means the concentration at half of the fitted maximal effect;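 on activity change, negative = inhibition: -100% = full effect of reference inhibitor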); details: recombinant CYP1A2, luciferin-ME demethylation, luminescence; series mostly up to 11.4 µM
Sequence of Cytochrome P450 1A2 (Homo sapiens) (P05177 whole entry, looked up): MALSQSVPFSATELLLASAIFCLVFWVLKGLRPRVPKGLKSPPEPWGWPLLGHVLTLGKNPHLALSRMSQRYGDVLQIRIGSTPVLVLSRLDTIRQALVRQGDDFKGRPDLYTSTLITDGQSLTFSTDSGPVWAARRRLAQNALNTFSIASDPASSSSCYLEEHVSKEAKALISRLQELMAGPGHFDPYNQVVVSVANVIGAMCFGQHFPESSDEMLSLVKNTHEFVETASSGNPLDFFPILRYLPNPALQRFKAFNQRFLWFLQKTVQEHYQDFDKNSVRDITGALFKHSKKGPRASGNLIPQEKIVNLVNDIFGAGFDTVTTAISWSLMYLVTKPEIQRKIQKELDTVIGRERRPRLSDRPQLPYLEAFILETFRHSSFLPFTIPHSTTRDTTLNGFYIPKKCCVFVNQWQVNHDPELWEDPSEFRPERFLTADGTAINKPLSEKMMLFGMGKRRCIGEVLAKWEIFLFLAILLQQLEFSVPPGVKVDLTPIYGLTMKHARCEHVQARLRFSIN
In short: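 Human CYP1A2 (20nM) demethylated Luciferin-ME at its Km (100uM) in 100mM KPO4. After 10 min compound preincubation, NADPH regeneration ran the reaction 60 min at room temperature. Luciferin was read by luminescence, normalized to 57 uM furafylline.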

[4] = NFAT Signaling Pathway (AID 444); details: Jurkat NFAT-bla M1, carbachol, beta-lactamase ratio, 5 h; at 7.69 µM (top of the series) unless noted;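 further: carbachol stimulus at about its EC50 of 1 µM final; on the % scale 0 is the no-effect control and ±100 the full control effect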
In short: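 Jurkat cells with NFAT-driven β-lactamase reporter and co-expressed M1 receptor, stimulated with carbachol (final 1 uM, ~EC50), compound titration, 5 h at 37 °C. CCF4 loaded 1 h at RT; 460/530 nm ratio gave %activity and AC50.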

[5] = Stat Signaling Pathway (AID 446); details: ME-180 SIE beta-lactamase reporter, IL-6 stimulated, 5 h; at 7.69 µM (top of the series) unless noted;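 further: ME-180 cervical cancer cells given 40 pM IL-6 alongside compound; SIE-controlled beta-lactamase reporter measured as 460/530 nm FRET emission ratio; on the % scale 0 is the no-effect control and ±100 the full control effect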
In short: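 ME-180 cells carrying a SIE-driven beta-lactamase reporter are stimulated with 40 pM IL-6 for 5 h at 37C in the presence of compound. The 460/530 nm FRET substrate ratio is read after 2.5 h at RT. Data are normalised to 300 pM IL-6 and to 125 nM JAK inhibitor controls.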

[6] = target: Glucocorticoid receptor (Homo sapiens) (UniProt P04150); assay: GR-GFP Redistribution (AID 450;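 active means compounds whose dose series gives a full or clear partial fitted curve of increased nuclear translocation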; further: potency means the concentration at half of the fitted maximal effect); details: U2OS GR-GFP nuclear translocation, laser cytometry, 2 h
Sequence of Glucocorticoid receptor (Homo sapiens) (P04150 whole entry, looked up, the tested form may be a part): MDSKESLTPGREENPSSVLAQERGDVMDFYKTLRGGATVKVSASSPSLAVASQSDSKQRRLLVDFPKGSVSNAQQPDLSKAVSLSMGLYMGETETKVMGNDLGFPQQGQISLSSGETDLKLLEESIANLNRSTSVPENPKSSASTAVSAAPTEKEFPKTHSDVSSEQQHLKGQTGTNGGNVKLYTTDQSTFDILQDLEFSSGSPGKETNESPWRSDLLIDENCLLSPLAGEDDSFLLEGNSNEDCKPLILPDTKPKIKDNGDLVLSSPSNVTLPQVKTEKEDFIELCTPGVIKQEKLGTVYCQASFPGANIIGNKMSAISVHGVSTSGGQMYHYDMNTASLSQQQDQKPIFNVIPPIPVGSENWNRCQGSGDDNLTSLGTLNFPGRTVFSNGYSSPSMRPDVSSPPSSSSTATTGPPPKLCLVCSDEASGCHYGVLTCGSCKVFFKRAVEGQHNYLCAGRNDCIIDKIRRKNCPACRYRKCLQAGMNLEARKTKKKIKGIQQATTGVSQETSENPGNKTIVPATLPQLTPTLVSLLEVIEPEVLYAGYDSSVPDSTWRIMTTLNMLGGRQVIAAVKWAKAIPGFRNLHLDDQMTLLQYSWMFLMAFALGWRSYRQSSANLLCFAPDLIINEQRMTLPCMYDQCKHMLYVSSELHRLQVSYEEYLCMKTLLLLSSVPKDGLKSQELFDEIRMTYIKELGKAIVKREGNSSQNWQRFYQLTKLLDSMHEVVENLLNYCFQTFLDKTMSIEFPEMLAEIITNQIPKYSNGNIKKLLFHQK

[7] = target: Glucocorticoid receptor (Homo sapiens) (UniProt P04150); assay: GR-EFC Redistribution (AID 451; calls by dose curve; further: potency means the concentration at half of the fitted maximal effect); details: CHO-K1 GR-EFC translocation, beta-gal luminescence, 2 h
In short: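 CHO-K1 cells expressing nuclear EA and GR-ED fragments of b-gal; compounds titrated up to 46 uM final, 2 h at 37 C. GR nuclear translocation read as complemented b-gal luminescence after 1 h RT detection.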

[8] = target: Mitogen-activated protein kinase 10 (Mus musculus) (UniProt Q61831); assay: JNK3 AlphaScreen Assay (AID 530); details: JNK3 lysate, c-Jun phosphorylation; series mostly up to 11.4 µM;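 further: kinase came from lysate of stimulated human HepG2 cells; signal reports phosphorylation of biotinylated GST-cJun 1-79 at Ser73 with 10 µM ATP; on the % scale 0 is the no-effect control and ±100 the full control effect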
In short: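 qHTS format: compounds tested as titrations against IL-1beta/TNF-alpha-activated HepG2 lysate JNK3 with biotin-GST-cJun substrate and 10 uM ATP at room temperature. Loss of anti-phospho-cJun AlphaScreen signal indicates inhibition.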

[9] = target: 3',5'-cyclic-AMP phosphodiesterase 4B (Homo sapiens) (UniProt Q07343); assay: qHTS Assay for Inhibitors of PDE-IV (AID 607; active means well fitted activation curve with a large enough effect in the main read-out, with a control signal flat, not every such curve was filed as active; further: % of control where 0% means no effect); details: HEK293 ACTOne CNG channel cells, membrane potential fluorescence; series mostly up to 22.9 µM
Sequence of 3',5'-cyclic-AMP phosphodiesterase 4B (Homo sapiens) (Q07343 whole entry, looked up): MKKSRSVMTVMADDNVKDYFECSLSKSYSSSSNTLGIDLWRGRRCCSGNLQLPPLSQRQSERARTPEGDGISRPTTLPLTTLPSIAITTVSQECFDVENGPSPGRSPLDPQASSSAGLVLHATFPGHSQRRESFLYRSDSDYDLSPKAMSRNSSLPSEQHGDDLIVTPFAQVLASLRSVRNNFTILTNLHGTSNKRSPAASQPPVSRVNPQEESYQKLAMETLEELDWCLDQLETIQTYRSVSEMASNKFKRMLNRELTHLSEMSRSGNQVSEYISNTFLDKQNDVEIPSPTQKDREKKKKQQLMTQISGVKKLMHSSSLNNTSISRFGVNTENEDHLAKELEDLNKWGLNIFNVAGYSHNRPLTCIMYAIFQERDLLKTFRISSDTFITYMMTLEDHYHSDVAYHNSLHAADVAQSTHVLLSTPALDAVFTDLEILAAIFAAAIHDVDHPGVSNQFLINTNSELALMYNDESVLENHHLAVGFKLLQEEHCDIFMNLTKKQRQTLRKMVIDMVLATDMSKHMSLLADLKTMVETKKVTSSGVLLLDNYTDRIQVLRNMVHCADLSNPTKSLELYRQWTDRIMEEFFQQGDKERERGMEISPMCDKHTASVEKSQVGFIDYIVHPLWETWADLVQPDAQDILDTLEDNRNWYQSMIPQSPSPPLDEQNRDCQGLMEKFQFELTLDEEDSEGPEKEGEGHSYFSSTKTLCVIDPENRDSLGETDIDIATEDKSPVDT
In short: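 HEK293 ACTOne cells with CNG channel (1000/well), endogenous PDE4; membrane potential dye, compounds up to 22.9 uM final. Fluorescence Ex 535/Em 590; RO 20-1724 (100 uM final) as reference.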

[10] = target: Cytochrome P450 3A4 (Homo sapiens) (UniProt P08684); assay: qHTS Assay for Activators of Cytochrome P450 3A4 (AID 885; active means well fitted activation curve with a large enough effect; further: nearly all actives have a fitted effect of over 65% in size); details: recombinant CYP3A4, Luciferin-PPXE luminescence, 60 min; series mostly up to 11.4 µM
Sequence of Cytochrome P450 3A4 (Homo sapiens) (P08684 whole entry, looked up): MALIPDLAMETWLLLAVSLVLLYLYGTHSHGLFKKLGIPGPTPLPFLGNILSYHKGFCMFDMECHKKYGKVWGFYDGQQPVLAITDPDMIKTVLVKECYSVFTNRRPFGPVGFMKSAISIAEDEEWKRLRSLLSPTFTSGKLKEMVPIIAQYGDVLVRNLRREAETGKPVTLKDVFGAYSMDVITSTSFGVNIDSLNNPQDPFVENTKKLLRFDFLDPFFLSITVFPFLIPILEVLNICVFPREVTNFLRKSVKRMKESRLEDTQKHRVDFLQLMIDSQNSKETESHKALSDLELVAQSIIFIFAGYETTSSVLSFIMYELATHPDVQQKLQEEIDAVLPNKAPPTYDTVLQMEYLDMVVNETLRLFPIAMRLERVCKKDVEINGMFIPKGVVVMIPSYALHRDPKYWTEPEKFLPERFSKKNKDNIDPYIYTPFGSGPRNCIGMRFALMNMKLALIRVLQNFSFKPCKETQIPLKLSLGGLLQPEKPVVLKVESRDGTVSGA
In short: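 Human CYP3A4 (20 nM) with Luciferin-PPXE at 25 uM (its KM) in 200 mM KPO4; 10 min compound preincubation, then NADPH regeneration and 60 min reaction at RT. Luciferin read by luminescence; normalized to 57 uM ketoconazole full inhibition.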

| Compound | Potency [1] [µM] | activity change, negative = inhibition [2] [%] | Potency [3] | activity change, negative = inhibition [4] [%] | activity, negative = inhibition [5] [%] | Potency [6] [µM] | Potency [7] [µM] | Potency [8] | Potency [9] | Potency [10] | activity change, negative = inhibition [3] |
| --- | --- | --- | --- | --- | --- | --- | --- | --- | --- | --- | --- |
| O=C(O)c1nc2nc(Cl)c(Cl)nc2[nH]1 | > 11.4 | 0.697 | inactive | -0.0714 | 2.39 | > 46 | > 9.22 | inactive | inactive | inactive | – |
| C[C@@H]1CCCN(CP(=O)(c2ccccc2)c2ccccc2)C1 | > 11.4 | 2.85 | inactive | -1.11 | 0.378 | > 46 | > 9.22 | inactive | inactive | inactive | – |
| N/N=C1/c2ccccc2N[C@H]1OC(=O)Nc1cccc(Cl)c1 | > 11.4 | -17.3 | 0.794 µM (active) | -19.2 | -0.394 | > 46 | > 9.22 | inactive | inactive | inactive | – |
| Cc1cnc2cc(Cl)ccc2c1SCC(=O)O | > 11.4 | -8.88 | – | -0.25 | -11.6 | > 46 | > 9.22 | inactive | inactive | inactive | -2.3% [at 2.29 µM] |
| S=C(Nc1ccc2c(c1)Cc1ccccc1-2)Nc1ccc2c(c1)Cc1ccccc1-2 | > 11.4 | -4.53 | 0.2 µM (active) | 9.24 | 3.09 | > 46 | > 9.22 | inactive | inactive | inactive | – |
| C[C@@H]1Oc2ccc(C(=O)C[C@@H](C(=O)O)c3ccc4c(c3)OCO4)cc2O1 | > 11.4 | 1.87 | 0.794 µM (active) | -10.8 | -5.57 | > 46 | > 9.22 | inactive | inactive | inactive | – |
| c1ccc(C2=NN[C@@H]3c4ccccc4-c4ccccc4N3C2)cc1 | > 11.4 | -18.5 | 0.2 µM (active) | -9.73 | -6.54 | > 46 | > 9.22 | inactive | inactive | inactive | – |
| CC(C)c1ccccc1S(=O)c1ccccc1C(C)(C)O (stereo not given) | > 11.4 | -11.8 | – | 20.3 | 2.89 | > 46 | > 9.22 | inactive | inactive | inactive | -10.7% [at 2.29 µM] |
| CN1CCN(Cc2nc3cccc4c3c([n+]2[O-])-c2ccccc2-4)CC1 | > 11.4 | -4.75 | 1.26 µM (active) | 9.77 | 6.12 | > 46 | > 9.22 | inactive | inactive | inactive | – |
| NCCNS(=O)(=O)c1ccc(N)cc1 | > 11.4 | 3.42 | inactive | -2.06 | 3.19 | > 46 | > 9.22 | inactive | inactive | inactive | – |
| CCCCN1CSC(=S)N(Cc2ccccc2)C1 | > 11.4 | 3.6 | 3.98 µM (active) | -0.909 | 2.92 | > 46 | > 9.22 | inactive | inactive | inactive | – |
| O=S1(=O)[C@H]([C@H]2CC3c4ccccc4C2c2ccccc23)[C@@H](N2CCCCC2)[C@@H]1c1ccccc1 | > 11.4 | 28.4 | – | -27.2 | 10.9 | > 46 | > 9.22 | inactive | inactive | inactive | 1.6% [at 2.29 µM] |
| CC(C)(C)CC(C)(C)c1cc(O)c(O)c(CN2CCCCC2)c1 | > 11.4 | 0.737 | inactive | -28.7 | 3.86 | > 46 | > 9.22 | inactive | inactive | inactive | – |
| [O-][n+]1c(CN2CCCCC2)nc2cccc3c2c1-c1ccccc1-3 | > 11.4 | -8.04 | 1.58 µM (active) | 26.2 | 6.89 | > 46 | > 9.22 | inactive | inactive | inactive | – |
| CC(C)C[C@@H](N)C(=O)Nc1ccc2ccccc2c1 | > 11.4 | 9.25 | 1.58 µM (active) | 8.34 | -2.09 | > 46 | > 9.22 | inactive | inactive | inactive | – |
